From PubChem BioAssay AID645 (SRMLSC, 2007)
In all, about 65,000 compounds went through this assay and about 450 (0.69%) were called active.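 Rule for the calls: active = HER2 level under 5% of the carrier-only control; inconclusive = no clear call, values can overlap the other calls; inactive = the rest.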 The sample as a whole holds a higher share of actives than the screen did.

The molecules below were run against Receptor tyrosine-protein kinase erbB-2 (Homo sapiens) (UniProt P04626) (assay: inhibitors of Her2 protein expression, primary screen, SKBR-3 cells, AlphaScreen, 66K library (AID 645;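 note: 100% = DMSO carrier and 0% = 500 nM PU-H71 HSP90 inhibitor; lower value means stronger loss of Her2 protein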)). Conditions: SKBR-3 HER2 protein level, 18-24 h, at 10 µM, hits give low values.
Sequence of Receptor tyrosine-protein kinase erbB-2 (Homo sapiens) (P04626 whole entry, looked up): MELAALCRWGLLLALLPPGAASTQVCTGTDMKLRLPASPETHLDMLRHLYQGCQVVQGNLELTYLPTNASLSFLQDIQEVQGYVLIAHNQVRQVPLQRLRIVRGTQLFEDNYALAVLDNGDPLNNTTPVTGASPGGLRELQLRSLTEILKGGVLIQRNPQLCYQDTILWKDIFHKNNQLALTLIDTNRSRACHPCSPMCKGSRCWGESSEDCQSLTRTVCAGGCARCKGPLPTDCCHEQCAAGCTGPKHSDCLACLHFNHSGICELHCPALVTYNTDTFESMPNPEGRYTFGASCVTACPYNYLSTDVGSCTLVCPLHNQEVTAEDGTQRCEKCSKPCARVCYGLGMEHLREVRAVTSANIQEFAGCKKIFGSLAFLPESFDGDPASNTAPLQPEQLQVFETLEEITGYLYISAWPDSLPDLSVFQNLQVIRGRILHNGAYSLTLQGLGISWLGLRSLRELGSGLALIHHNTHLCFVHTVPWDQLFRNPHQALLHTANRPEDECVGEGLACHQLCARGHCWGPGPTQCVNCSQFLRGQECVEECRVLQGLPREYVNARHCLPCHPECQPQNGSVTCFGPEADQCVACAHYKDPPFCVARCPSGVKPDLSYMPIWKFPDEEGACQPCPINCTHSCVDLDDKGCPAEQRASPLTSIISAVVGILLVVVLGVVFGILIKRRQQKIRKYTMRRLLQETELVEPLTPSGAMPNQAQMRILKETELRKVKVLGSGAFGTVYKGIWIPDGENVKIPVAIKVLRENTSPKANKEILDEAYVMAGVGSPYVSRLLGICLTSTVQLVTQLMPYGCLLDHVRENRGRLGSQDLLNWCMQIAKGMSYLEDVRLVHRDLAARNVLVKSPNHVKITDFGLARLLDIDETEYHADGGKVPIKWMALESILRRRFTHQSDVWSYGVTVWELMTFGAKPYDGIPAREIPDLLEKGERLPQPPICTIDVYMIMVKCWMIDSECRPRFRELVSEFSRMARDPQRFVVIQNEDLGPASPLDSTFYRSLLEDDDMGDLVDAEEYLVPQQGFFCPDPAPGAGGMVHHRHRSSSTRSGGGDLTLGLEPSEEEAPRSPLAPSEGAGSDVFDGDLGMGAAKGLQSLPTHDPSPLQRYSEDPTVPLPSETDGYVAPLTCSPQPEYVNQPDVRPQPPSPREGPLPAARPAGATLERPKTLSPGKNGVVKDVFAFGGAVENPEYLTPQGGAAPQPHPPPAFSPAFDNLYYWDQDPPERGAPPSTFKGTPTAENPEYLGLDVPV

Row | Compound | HER2 level % of control
1 | Cc1ccc(Cn2nnnc2CN2CCC(n3nnc4ccccc43)CC2)cc1 | 69.1% (inactive)
2 | CC(=NCC1CCCO1)c1c(O)n(-c2ccccc2)c(=O)[nH]c1=O (stereo not given) | -16.3% (active)
3 | CC(=O)c1c(O)n(C2CCCCCC2)c(=O)[nH]c1=O | 69.8% (inactive)
4 | CCC(=NCCCO)c1c(O)n(-c2ccc(OC)cc2)c(=O)[nH]c1=O | 92.7% (inactive)
5 | CC(=O)N1CN2CN(C(C)=O)CC(C(=O)c3ccc(Br)cc3)(C2)C1 | 119% (inactive)
